Drawing on PubChem BioAssay (NCI), this text covers growth for 14 compounds.

Each structure is given as a SMILES string. The panel holds about 83,000 compounds, 20% with a hit somewhere; the sample as a whole holds those more often.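 A percent growth of 40 corresponds to 60% growth inhibition; 0 means no net growth; -100 means all cells died. Active threshold: below 10.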 A number with no mark means an inactive call. Calls of active or inactive are those of the source.

What all share (test): NCI-60 one-dose screen, 48 h (100 = growth as untreated, 0 = no growth, -100 = all killed)
Common to all, as to conditions: 10 µM unless noted

The subject of test [1] is NCI-H23 lung.
Test [2] concerns NCI-H226 lung.
Test [3] deals with NCI-H322M lung.
In test [4] the test system is HOP-62 NSCLC.
Test [5] relates to NCI-H460 lung.
Test [6] has as its system NCI-H522 lung.
For test [7], the system named is A549/ATCC NSCLC.
For test [8], the system named is 786-0 renal.
In test [9] the test system is COLO 205 colon.

Turning to `COc1c(F)ccc(C(=O)Nc2ccc3nc(NC(=O)C4CCCN(S(=O)(=O)c5cccc(Br)c5)C4)sc3c2)c1F` (stereo unspecified), the growth in test [1] was 96.3%; in test [2], 88.4%; in [3], 94%; in [4] it was 107%; in test [5], 80.3%; in [6], 78.9%. The growth is 75.6% in [7], 70% in test [8] and 86.4% in [9].

For `O=C(CCN1C(=O)/C(=C/c2ccc(F)cc2)SC1=S)N1CCOCC1`, the growth in test [1] was 67.9%; in test [2], 74.2%; in test [3] it was 80.2%; in test [4], 109%; in [5], 68.6%; in test [6], -79% (active). Moreover, the growth in test [7] was 81.5%; in [8], 67.1%; in test [9], 75%.

As to `COc1ccc(-c2nc3cc(C)ccc3n2CC(=O)N=Nc2c(O)[nH]c3ccc(OC)cc23)cc1`, the growth is -65.1% (active) in [1]; -66.6% (active) in test [2]; -4.47% (active) in [3]; -70.5% (active) in test [4]; -48% (active) in [5]; -40.9% (active) in test [6]. Besides, the figures for the growth in test [7], in test [8] and in [9] were -49.7% (active), -69.3% (active) and -68.2% (active), respectively.

For the compound `Cc1ncsc1-c1ccc(CNC(=O)[C@@H]2C[C@@H](O)CN2C(=O)[C@@H](NC(=O)C2(F)CC2)C(C)(C)C)c(OCCOCCOCCOCCOc2nc(Nc3cc(S(C)(=O)=O)ccc3N[C@@H](c3cccc4c3OC(F)(F)O4)c3ncccc3Cl)nc(N3CCNCC3)n2)c1`, the growth in test [1] was 85.3%; in [2], 71.5%; in test [3] it was 82.3%; in test [4], 90.6%; in test [5] it was 87.3%; in test [6] it was 100%. The growth in [7] is 103%; in test [8], 97.7%; in test [9], 89.8%.

For `Brc1ccc(-c2n(Cc3ccc4ccccc4c3)c(-c3ccccc3)c(-c3ccccc3)[n+]2Cc2ccc3ccccc3c2)cc1`, the growth is -89.3% (active) in test [1]; -51.6% (active) in test [2]; -99.1% (active) in [3]; -83.4% (active) in test [4]; -81.3% (active) in [5]; -90.9% (active) in test [6]. Also, the values for the growth in test [7], in test [8] and in test [9] were -88.8% (active), -79.3% (active) and -78.2% (active), respectively.

Regarding `Cn1cc(-c2cc3nc(-c4cn(C)c5ncc(Br)cc45)cc(N)n3n2)c2ccccc21`, the growth is -22.5% (active) in test [1]; -2.09% (active) in test [2]; -20.2% (active) in [3]; -34.5% (active) in test [4]; -54.6% (active) in [5]; -70.6% (active) in [6]. Besides, the growth in test [7] is 2.3% (active); in test [8], -87.7% (active); in [9], -81.4% (active).

Consider `CCOC(=O)c1ccc(Nc2nc(NN)nc(-c3ccc(F)cc3)c2C#N)cc1`, for which the growth in [1] was 110%; in test [2] it was 116%; in test [3], 109%; in test [4], 103%; in test [5], 112%; in test [6] it was 98.5%. For the same compound, the figures for the growth in test [7], in test [8] and in test [9] were 105%, 103% and 119%, respectively.

For `O=C(CN1C(=O)/C(=C/c2ccccc2Cl)SC1=S)N1CCOCC1`, the growth is 98% in test [1]; 77.9% in test [2]; 95.3% in test [3]; 116% in [4]; 107% in test [5]; -74.8% (active) in test [6]. Further, the figures for the growth in test [7], in test [8] and in test [9] were 97.8%, 80.4% and 100%, respectively.

In the case of `CCOC(=O)c1ccc(Nc2nc(NN)nc(-c3ccc(OC)cc3)c2C#N)cc1`, the growth in [1] was 115%; in test [2], 112%; in test [3], 123%; in [4], 109%; in [5], 109%; in test [6] it was 103%. In addition, the growth was 105% in test [7], 99.3% in test [8] and 116% in test [9].

On to `N/C(=N\c1nc2ccccc2s1)NC(=O)Nc1ccc(Cl)cc1Cl`, for which the growth in [1] was -83.4% (active); in [2] it was -40.2% (active); in [3], -51.3% (active); in test [4] it was -77% (active); in [5] it was -95.9% (active); in test [6], -78.6% (active). Also, the growth in test [7] was -85.4% (active); in test [8], -78.6% (active); in [9], -87.7% (active).

Regarding `COc1ccc(-c2ccnc(SCc3cc4cc(OC)ccc4[nH]c3=O)n2)cc1`, the growth is 25.8% in test [1]; 39.4% in test [2]; 48.1% in test [3]; 34.7% in test [4]; 14.9% in test [5]; 11.8% in [6]. The growth in test [7] was 20.2%; in test [8], 44.1%; in [9], 15.7%.

With `COc1ccc(-c2nc3cc(C)ccc3n2CC(=O)N=Nc2c(O)[nH]c3ccc(Cl)cc23)cc1`, the growth in test [1] was -62.9% (active); in test [2], -34.1% (active); in test [3], 10.1%; in [4] it was -50.4% (active); in test [5], 10.6%; in test [6], 14.9%. Also, the growth in test [7] was -62.4% (active); in test [8] it was 11%; in [9] it was -39.7% (active).

In the case of `Cc1sc2c(c1C)C(c1ccc(Cl)cc1)=N[C@@H](CC(=O)NCCCCCNC(=O)COc1ccc(C3CCC(=O)NC3=O)cc1)c1nnc(C)n1-2` (stereo partly specified), the growth in test [1] was 47.3%; in [2], 8.38% (active); in test [3] it was 23.7%; in test [4], 16%; in [5], 73%; in test [6] it was 3.85% (active). Besides, the growth in [7] is 25.7%; in test [8], 26.5%; in [9], -61.7% (active).

As to `CCCCSc1nc(Nc2ccc(S(N)(=O)=O)cc2)c(C#N)c(-c2ccc(Cl)cc2)n1`, the growth in test [1] is 26.1%; in test [2], 12.8%; in [3] it was 73.8%; in test [4] it was 10.6%; in test [5], 7.9% (active); in test [6] it was 63.8%. The growth in test [7] was 1.68% (active); in test [8] it was 23%; in test [9], 55.2%.
